The assay is described as follows: qHTS profiling of the MIPE4 collection as inhibitors of Plasmodium falciparum (DD2) proliferation (Rep 2) (AID 743346). As to conditions: P. falciparum Dd2 in erythrocytes, SYBR Green DNA, 72 h; at 28.5 µM unless noted. The source says:
Plasmodium falciparum is a virulent malarial parasite that kills 1-2 million people worldwide each year. Transmitted by mosquitoes, the sporozoite form of the parasite enters the blood stream to infect hepatocytes, where they become merozoites that infect red blood cells (erythrocytes). Within erythrocytes, merozoites begin a […] cycle of growth and division, after which the parasite is released to infect new red blood cells. Gametocytes, which form within erythrocytes as well, circulate in the bloodstream and are ingested by the mosquito, thereby completing the life cycle. To profile malarial isolates for differential chemical responses and to identify inhibitors of malarial growth, an assay that measures P. falciparum growth and replication within erythrocytes was employed. This assay uses a DNA binding fluorescent dye (SYBR Green) to detect parasite DNA following cell lysis. Because mature erythrocytes lack DNA, only Plasmodium-derived DNA is detected.
The SYBR Green viability assay was adapted from a method described previously (Plouffe et al., 2008). For screening 3 ul culture medium was dispensed into 1536 well black clear bottom plates (Aurora Biotechnologies) using a Multidrop Combi (Thermo Fisher Scientific Inc.), 23 nL compounds in DMSO were added by a pin tool (Kalypsys), and 5 ul of erythrocytes infected with P. falciparum (0.3% parasitemia, 2.5% hematocrit final concentration) were added. The plates were incubated at 37 C in a humidified incubator in 5% CO2 for 72 h, and 2 ul lysis buffer (20 mM Tris HCl, 10 mM EDTA, 0.16% saponin, 1.6% triton X, 10X SYBR Green I supplied as 10,000X […] by Invitrogen) was added to each well. The plates were mixed for 25 sec with gentle shaking and incubated overnight at room temperature in the dark. The following morning, fluorescence intensity at 485(14) nm excitation and 535(25) nm emission wavelengths was measured on an EnVision (Perkin Elmer) plate reader. Plate reads were normalized relative to the control inhibitor (0.29 uM artemisinin) and vehicle (DMSO) wells present on each plate and then corrected by an algorithm using vehicle-only control plates at the beginning and end of the compound plate stack.
Take `C[C@@H]1CCN(C(=O)CC#N)C[C@H]1N(C)c1ncnc2[nH]ccc12`: the parasite growth, % of control (lower = inhibition) amounted to 93.5%.

As for `CCOC(CN1C(=O)[C@](CC(=O)Nc2ccc(C)cc2)(NC(=O)Nc2ccc(C)cc2)c2ccccc21)OCC`, the parasite growth, % of control (lower = inhibition) was determined as 26.1%.

Regarding `CCCCCN(C)CCC(O)(P(=O)(O)O)P(=O)(O)O`, the parasite growth, % of control (lower = inhibition) amounted to 114%.

In the case of `Nc1ncnc2c1ncn2[C@@H]1O[C@@H](CO)[C@H](O)[C@H]1O`, the parasite growth, % of control (lower = inhibition) was found to be 114%.

As to `CON=C(C(=O)N[C@@H]1C(=O)N2C(C(=O)OCOC(=O)C(C)(C)C)=C(C=Cc3scnc3C)CS[C@H]12)c1csc(N)n1`, the parasite growth, % of control (lower = inhibition) worked out at 73%.

Regarding `C[C@H](NC(=O)c1sccc1OCc1ccc(Cl)cc1)c1ccccc1`, the parasite growth, % of control (lower = inhibition) is 10.7%.

In the case of `Nc1nc(F)nc2c1ncn2[C@@H]1O[C@H](COP(=O)(O)O)[C@@H](O)[C@H]1O`, the parasite growth, % of control (lower = inhibition) amounted to 10.9%.

As to `Cc1ccc(C(C)(O)c2nc3ccccc3s2)c(C)c1` (stereo not given), the parasite growth, % of control (lower = inhibition) worked out at 88.7%.

In the case of `COc1ccc(-c2nc(N3CCOCC3)c3sc(CN(C)c4ncc(C(=O)NO)cn4)cc3n2)cn1`, the parasite growth, % of control (lower = inhibition) came to 8.46%.

Turning to `CCC(=O)NC[C@H](Cc1ccc(OCCc2nc(-c3ccccc3)oc2C)cc1)NC(C)=CC(=O)c1ccc(C(F)(F)F)cc1`, the parasite growth, % of control (lower = inhibition) amounted to 21.5%.

On to `Nc1ncnc2c1ncn2[C@@H]1O[C@H](CO)C[C@@H]1O`, for which the parasite growth, % of control (lower = inhibition) was found to be 57.5%.

Regarding `O=C1NC(=O)C(=Cc2cccc(C(F)(F)F)c2)S1`, the parasite growth, % of control (lower = inhibition) turned out to be 76.4%.

Take `Cc1cccc(Nc2nc(-c3ccncc3)cs2)c1`: the parasite growth, % of control (lower = inhibition) is 42.6%.

On to `CC(=O)Nc1ccc([C@H](C)C(=O)Nc2ncc(C(C)C)s2)cc1`, for which the parasite growth, % of control (lower = inhibition) amounted to 7.23%.

For `CCN(CC)CCOc1ccc(C(=C(Cl)c2ccccc2)c2ccccc2)cc1`, the parasite growth, % of control (lower = inhibition) came out at 6.97%.

As to `Cc1c[nH]c(C=C2C(=O)Nc3ccccc32)c1CCC(=O)O`, the parasite growth, % of control (lower = inhibition) is 29.1%.

Turning to `O=C1c2ccccc2-[n+]2ccc3c([nH]c4ccccc43)c21`, the parasite growth, % of control (lower = inhibition) amounted to 16.6%.

With `COc1cc(N2CCC(N3CCN(C)CC3)CC2)ccc1Nc1ncc(Cl)c(Nc2ccccc2S(=O)(=O)C(C)C)n1`, the parasite growth, % of control (lower = inhibition) was found to be 5.51%.

With `CC=CC[C@@H](C)C(=O)[C@H]1C(=O)N[C@@H](C(C)C)C(=O)N(C)CC(=O)N(C)[C@@H](CC(C)C)C(=O)N[C@@H](C(C)C)C(=O)N(C)[C@@H](CC(C)C)C(=O)N[C@@H](C)C(=O)N[C@H](C)C(=O)N(C)[C@@H](CC(C)C)C(=O)N(C)[C@@H](CC(C)C)C(=O)N(C)[C@@H](C(C)C)C(=O)N1C`, the parasite growth, % of control (lower = inhibition) worked out at 107%.

As for `CCC(=O)O[C@]1(C(=O)CO)CC[C@H]2[C@@H]3CCC4=CC(=O)CC[C@]4(C)[C@@H]3CC[C@@]21C`, the parasite growth, % of control (lower = inhibition) amounted to 38.1%.

`c1ccc2c(Cc3c[nH]c4ccccc34)c[nH]c2c1`: the parasite growth, % of control (lower = inhibition) came to 22.5%.

Consider `C[C@]12CC[C@@H]3c4ccc(O)cc4C[C@@H](CCCCCCCCCS(=O)CCCC(F)(F)C(F)(F)F)[C@H]3[C@H]1CC[C@H]2O` (stereo not given in full), for which the parasite growth, % of control (lower = inhibition) amounted to 10.8%.

With `COc1ccc2c(Oc3ccc(NC(=O)c4c(C)n(CC(C)(C)O)n(-c5ccccc5)c4=O)nc3)ccnc2c1`, the parasite growth, % of control (lower = inhibition) came to 37%.

As for `CC[C@@]1(O)C[C@H](O[C@H]2C[C@H](N(C)C)[C@H](O[C@H]3C[C@H](O)[C@H](O[C@H]4CCC(=O)[C@H](C)O4)[C@H](C)O3)[C@H](C)O2)c2c(cc3c(c2O)C(=O)c2c(O)cccc2C3=O)[C@@H]1C(=O)OC`, the parasite growth, % of control (lower = inhibition) worked out at 5.22%.

Regarding `COc1ccc2cc(-c3nc(-c4ccc(S(C)=O)cc4)[nH]c3-c3ccncc3)ccc2c1` (stereo not given), the parasite growth, % of control (lower = inhibition) was found to be 10.6%.

As for `O=C1NC(=O)C(=Cc2ccc(-c3ccc(F)cc3)o2)S1`, the parasite growth, % of control (lower = inhibition) was determined as 91.6%.

Regarding `Cc1c(NC(=O)c2ccc(C(C)(C)C)cc2)cccc1-c1cn(C)c(=O)c(Nc2ccc(C(=O)N3CCOCC3)cc2)n1`, the parasite growth, % of control (lower = inhibition) worked out at 10.1%.

For `COc1cc2c(cc1OC)CN(CCc1ccc(NC(=O)c3cc(OC)c(OC)cc3NC(=O)c3cnc4ccccc4c3)cc1)CC2`, the parasite growth, % of control (lower = inhibition) is 83.4%.

On to `C[N+](C)(C)CC(=O)O`, for which the parasite growth, % of control (lower = inhibition) was determined as 93.5%.

In the case of `C=C1C(=O)OC(CCCCCCCC)C1C(=O)O` (stereo not given), the parasite growth, % of control (lower = inhibition) stood at 62.9%.

On to `O=c1c(-c2ccc(O)cc2)coc2cc(O[C@@H]3O[C@H](CO)[C@H](O)[C@H](O)[C@H]3O)ccc12`, for which the parasite growth, % of control (lower = inhibition) stood at 85.3%.

For `CC(=NNC(=S)N1CCC1)c1ccccn1`, the parasite growth, % of control (lower = inhibition) turned out to be 10.5%.

Regarding `CC(C)C(C)C=CC(C)C1CCC2C3=CC=C4CC(O)CCC4(C)C3CCC21C` (stereo not given), the parasite growth, % of control (lower = inhibition) turned out to be 92.8%.

For the compound `Cc1ccn(-c2ccc(-c3ncco3)cc2)c(=O)c1-c1ccc2nc(N)ncc2c1`, the parasite growth, % of control (lower = inhibition) was found to be 56.7%.

`Cc1ccc(C(=O)Nc2cccc(C(F)(F)F)c2)cc1Nc1nc(-c2cccnc2)nc2c1cnn2C`: the parasite growth, % of control (lower = inhibition) amounted to 27.1%.

On to `CCCCCNC(=O)N1CCC(CN(Cc2ccc(Cl)cc2)Cc2ccc([N+](=O)[O-])s2)C1` (stereo not given), for which the parasite growth, % of control (lower = inhibition) stood at 30.3%.

In the case of `O=C(O)C=Cc1ccc(O)c(O)c1`, the parasite growth, % of control (lower = inhibition) is 22.8%.

For the compound `C[C@H](NC(=O)C(=O)Nc1ccccc1C(C)(C)C)C(=O)N[C@@H](CC(=O)O)C(=O)COc1c(F)c(F)cc(F)c1F`, the parasite growth, % of control (lower = inhibition) stood at 49.8%.

On to `O=c1c(-c2ccc(O)cc2)coc2cc(O)ccc12`, for which the parasite growth, % of control (lower = inhibition) amounted to 89.3%.

As to `O=c1cc(N2CCOCC2)oc2c(-c3cccc4c3sc3ccccc34)cccc12`, the parasite growth, % of control (lower = inhibition) was determined as 25.8%.

Values taken from PubChem BioAssay (NCATS).
